Laboratory results taken from PubChem BioAssay (Tox21).
Inconclusive results are not listed. Entries that show only a call come without a potency. Values without a mark were called inactive. Calls of active or inactive are those of the source. Calls follow the shape of the dose curve; as a rule, active = well fitted curve in the direction sought with a large enough effect in the repeat runs; inconclusive = weak or mixed curves; inactive = no such curve, though single readings can be large; an effect the other way counts as inactive or inconclusive.

system: not listed separately; experiment: qHTS assay to identify small molecule antagonists of the estrogen receptor alpha (ER-alpha) signaling pathway using the BG1 cell line - cell viability counter screen (AID 743081); conditions: BG1Luc4E2 viability, CellTiter-Fluor, 22 h; series mostly up to 70.3 µM;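 also: compound given together with 17beta-estradiol as the ER stimulus; nearly all actives have a fitted effect of over 45% in size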

Question: Which outcome does the source give for `CN=C(NC#N)Nc1ccc(C2=NNC(=O)CC2C)cc1` (stereo not drawn) here?
Answer: inactive

Question: For `O=C(OCC1(COC(=O)c2cccnc2)CCCC(COC(=O)c2cccnc2)(COC(=O)c2cccnc2)C1O)c1cccnc1`, which outcome is on record?
Answer: inactive

Question: Which outcome does the source give for `OCCN(CCO)c1cccc(Cl)c1` here?
Answer: inactive

Question: Which outcome does the source give for `CCCC/C=C\CCCCCCCCCC=O` here?
Answer: inactive

Question: For `CC(C)(C)OC(=O)c1ccc(O)cc1`, which outcome is on record?
Answer: inactive

Question: For `CC/C=C\CC1=C(C)CCC1=O`, which outcome is on record?
Answer: inactive

Question: With `CCC(C=O)CC` as the molecule, how does the outcome read?
Answer: inactive

Question: With `BrCc1cccc(Oc2ccccc2)c1` as the molecule, how does the outcome read?
Answer: inactive

Question: Which outcome does the source give for `C[Si](C)(C)C` here?
Answer: inactive

Question: Which outcome does the source give for `N#Cc1ccc(C(=O)O)cc1` here?
Answer: inactive

Question: For `O=C(NCCN1CCOCC1)c1ccc(Cl)cc1`, which outcome is on record?
Answer: inactive

Question: For `CC(C)CC(C)CC(C)CC(C)COC(=O)c1ccccc1C(=O)OCC(C)CC(C)CC(C)CC(C)C` (stereo not drawn), which outcome is on record?
Answer: inactive

Question: For `CCCOC(OCCC)OCCC`, which outcome is on record?
Answer: inactive

Question: Which outcome does the source give for `CNC(=O)[C@H]1O[C@@H](n2cnc3c(NCc4cc(Cl)ccc4OCc4cc(C)no4)ncnc32)[C@H](O)[C@@H]1N` here?
Answer: inactive

Question: With `FC(F)(F)c1ccccc1-n1ccnc1` as the molecule, how does the outcome read?
Answer: inactive

Question: Which outcome does the source give for `CC1COc2ccccc2N1` (stereo not drawn) here?
Answer: inactive

Question: With `O=C(O)c1cc(Br)c(O)c(Br)c1` as the molecule, how does the outcome read?
Answer: inactive

Question: With `C=CC(OCC)OCC` as the molecule, how does the outcome read?
Answer: inactive

Question: With `CCOCCOCCOCC` as the molecule, how does the outcome read?
Answer: inactive

Question: For `C#CC(C)N(C)C(=O)Nc1ccc(Cl)cc1` (stereo not drawn), which outcome is on record?
Answer: inactive

Question: With `CCO[Si](CCCS)(OCC)OCC` as the molecule, how does the outcome read?
Answer: inactive

Question: For `N[C@@H](COP(=O)(O)O)C(=O)O`, which outcome is on record?
Answer: inactive

Question: With `Cc1ccccc1N=O` as the molecule, how does the outcome read?
Answer: inactive

Question: For `CC(=O)c1sc(C)nc1C`, which outcome is on record?
Answer: inactive

Question: With `CCC(C)(CCC(C)C)C(=O)O` (stereo not drawn) as the molecule, how does the outcome read?
Answer: inactive

Question: Which outcome does the source give for `CC(C)(C)c1cc(CCC(=O)NN)cc(C(C)(C)C)c1O` here?
Answer: inactive

Question: Which outcome does the source give for `O=S(=O)(O)CCN1CCN(CCO)CC1` here?
Answer: inactive

Question: Which outcome does the source give for `CC(C)NCC(O)COc1cccc2[nH]ccc12` (stereo not drawn) here?
Answer: inactive

Question: For `CC(=O)N[C@@H](CCC(=O)O)C(=O)O`, which outcome is on record?
Answer: inactive

Question: With `c1ccc2c(c1)ccc1c3ccccc3ccc21` as the molecule, how does the outcome read?
Answer: inactive

Question: With `CCN(CC)CC(=O)Nc1c(C)cccc1C` as the molecule, how does the outcome read?
Answer: inactive

Question: Which outcome does the source give for `COc1ccc(OC)c(Cl)c1` here?
Answer: inactive

Question: For `CC(CN)CC(C)(C)CCN` (stereo not drawn), which outcome is on record?
Answer: inactive

Question: For `O=C(NCC(O)CO)c1c(I)c(C(=O)NCC(O)CO)c(I)c(N(CCO)C(=O)CO)c1I` (stereo not drawn), which outcome is on record?
Answer: inactive

Question: For `NCCS`, which outcome is on record?
Answer: inactive

biological target: Aromatase (Homo sapiens) (UniProt P11511); experiment: qHTS assay to identify aromatase inhibitors (AID 743083); conditions: MCF-7 aro ERE, testosterone-driven ERE luciferase, 24 h; series mostly up to 70.3 µM; also: nearly all actives have a fitted effect of over 55% in size; also: potency is read from the fitted curve at half-maximal effect
Sequence (P11511 whole entry, looked up): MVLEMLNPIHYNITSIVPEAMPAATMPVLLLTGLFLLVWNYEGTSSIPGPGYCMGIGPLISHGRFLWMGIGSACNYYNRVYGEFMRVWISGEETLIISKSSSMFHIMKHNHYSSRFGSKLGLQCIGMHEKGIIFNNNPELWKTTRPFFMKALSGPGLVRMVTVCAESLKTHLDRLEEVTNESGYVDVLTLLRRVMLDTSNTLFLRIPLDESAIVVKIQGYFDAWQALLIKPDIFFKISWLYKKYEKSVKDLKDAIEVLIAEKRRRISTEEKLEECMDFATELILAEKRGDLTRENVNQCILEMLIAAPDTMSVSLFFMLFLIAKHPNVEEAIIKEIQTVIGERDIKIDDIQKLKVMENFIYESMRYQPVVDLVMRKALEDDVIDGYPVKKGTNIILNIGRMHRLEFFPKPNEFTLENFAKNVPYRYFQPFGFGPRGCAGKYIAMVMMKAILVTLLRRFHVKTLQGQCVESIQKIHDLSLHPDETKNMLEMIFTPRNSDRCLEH

Question: Which Potency does the source give for `CN=C(NC#N)Nc1ccc(C2=NNC(=O)CC2C)cc1` (stereo not drawn) here?
Answer: inactive

Question: Which Potency does the source give for `O=C(OCC1(COC(=O)c2cccnc2)CCCC(COC(=O)c2cccnc2)(COC(=O)c2cccnc2)C1O)c1cccnc1` here?
Answer: inactive

Question: With `OCCN(CCO)c1cccc(Cl)c1` as the molecule, how does the Potency read?
Answer: inactive

Question: With `CCCC/C=C\CCCCCCCCCC=O` as the molecule, how does the Potency read?
Answer: inactive

Question: Which Potency does the source give for `CC(C)(C)OC(=O)c1ccc(O)cc1` here?
Answer: inactive

Question: Which Potency does the source give for `CC/C=C\CC1=C(C)CCC1=O` here?
Answer: inactive

Question: For `CCC(C=O)CC`, which Potency is on record?
Answer: inactive

Question: With `BrCc1cccc(Oc2ccccc2)c1` as the molecule, how does the Potency read?
Answer: inactive

Question: For `C[Si](C)(C)C`, which Potency is on record?
Answer: inactive

Question: With `N#Cc1ccc(C(=O)O)cc1` as the molecule, how does the Potency read?
Answer: inactive

Question: Which Potency does the source give for `O=C(NCCN1CCOCC1)c1ccc(Cl)cc1` here?
Answer: inactive

Question: For `CC(C)CC(C)CC(C)CC(C)COC(=O)c1ccccc1C(=O)OCC(C)CC(C)CC(C)CC(C)C` (stereo not drawn), which Potency is on record?
Answer: inactive

Question: Which Potency does the source give for `CCCOC(OCCC)OCCC` here?
Answer: inactive

Question: With `CNC(=O)[C@H]1O[C@@H](n2cnc3c(NCc4cc(Cl)ccc4OCc4cc(C)no4)ncnc32)[C@H](O)[C@@H]1N` as the molecule, how does the Potency read?
Answer: inactive

Question: With `FC(F)(F)c1ccccc1-n1ccnc1` as the molecule, how does the Potency read?
Answer: 6.68 µM (active)

Question: With `CC1COc2ccccc2N1` (stereo not drawn) as the molecule, how does the Potency read?
Answer: inactive

Question: With `O=C(O)c1cc(Br)c(O)c(Br)c1` as the molecule, how does the Potency read?
Answer: inactive

Question: For `C=CC(OCC)OCC`, which Potency is on record?
Answer: inactive

Question: With `CCOCCOCCOCC` as the molecule, how does the Potency read?
Answer: inactive

Question: With `C#CC(C)N(C)C(=O)Nc1ccc(Cl)cc1` (stereo not drawn) as the molecule, how does the Potency read?
Answer: inactive

Question: With `CCO[Si](CCCS)(OCC)OCC` as the molecule, how does the Potency read?
Answer: inactive

Question: With `N[C@@H](COP(=O)(O)O)C(=O)O` as the molecule, how does the Potency read?
Answer: inactive

Question: Which activity, negative = inhibition does the source give for `COC(=O)C1CC(=O)C(C(=O)OC)CC1=O` (stereo not drawn) here?
Answer: 8.29% [at 8.47 µM]

Question: For `CC(=O)c1sc(C)nc1C`, which Potency is on record?
Answer: inactive

Question: For `CC(C)(C)c1cc(CCC(=O)NN)cc(C(C)(C)C)c1O`, which Potency is on record?
Answer: inactive

Question: Which Potency does the source give for `O=S(=O)(O)CCN1CCN(CCO)CC1` here?
Answer: inactive

Question: With `CC(C)NCC(O)COc1cccc2[nH]ccc12` (stereo not drawn) as the molecule, how does the Potency read?
Answer: inactive

Question: Which Potency does the source give for `CC(=O)N[C@@H](CCC(=O)O)C(=O)O` here?
Answer: inactive

Question: With `c1ccc2c(c1)ccc1c3ccccc3ccc21` as the molecule, how does the Potency read?
Answer: inactive

Question: Which Potency does the source give for `COc1ccc(OC)c(Cl)c1` here?
Answer: inactive

Question: With `CC(CN)CC(C)(C)CCN` (stereo not drawn) as the molecule, how does the Potency read?
Answer: inactive

Question: With `NCCS` as the molecule, how does the Potency read?
Answer: inactive

system: not listed separately; experiment: qHTS assay to identify aromatase inhibitors - cell viability counter screen (AID 743084); conditions: MCF-7 aro ERE viability, CellTiter-Fluor, 24 h; series mostly up to 70.3 µM;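 also: cells stimulated with testosterone during compound exposure; nearly all actives have a fitted effect of over 55% in size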

Question: With `CN=C(NC#N)Nc1ccc(C2=NNC(=O)CC2C)cc1` (stereo not drawn) as the molecule, how does the Potency read?
Answer: inactive

Question: For `O=C(OCC1(COC(=O)c2cccnc2)CCCC(COC(=O)c2cccnc2)(COC(=O)c2cccnc2)C1O)c1cccnc1`, which Potency is on record?
Answer: inactive

Question: For `OCCN(CCO)c1cccc(Cl)c1`, which Potency is on record?
Answer: inactive

Question: For `CCCC/C=C\CCCCCCCCCC=O`, which Potency is on record?
Answer: inactive

Question: For `CC(C)(C)OC(=O)c1ccc(O)cc1`, which Potency is on record?
Answer: inactive

Question: With `CC/C=C\CC1=C(C)CCC1=O` as the molecule, how does the Potency read?
Answer: inactive

Question: Which Potency does the source give for `CCC(C=O)CC` here?
Answer: inactive

Question: For `BrCc1cccc(Oc2ccccc2)c1`, which Potency is on record?
Answer: inactive

Question: With `C[Si](C)(C)C` as the molecule, how does the Potency read?
Answer: inactive

Question: With `N#Cc1ccc(C(=O)O)cc1` as the molecule, how does the Potency read?
Answer: inactive

Question: For `O=C(NCCN1CCOCC1)c1ccc(Cl)cc1`, which Potency is on record?
Answer: inactive

Question: With `CC(C)CC(C)CC(C)CC(C)COC(=O)c1ccccc1C(=O)OCC(C)CC(C)CC(C)CC(C)C` (stereo not drawn) as the molecule, how does the Potency read?
Answer: inactive

Question: With `CCCOC(OCCC)OCCC` as the molecule, how does the Potency read?
Answer: inactive

Question: With `CNC(=O)[C@H]1O[C@@H](n2cnc3c(NCc4cc(Cl)ccc4OCc4cc(C)no4)ncnc32)[C@H](O)[C@@H]1N` as the molecule, how does the Potency read?
Answer: inactive

Question: For `FC(F)(F)c1ccccc1-n1ccnc1`, which Potency is on record?
Answer: inactive

Question: Which Potency does the source give for `CC1COc2ccccc2N1` (stereo not drawn) here?
Answer: inactive

Question: With `O=C(O)c1cc(Br)c(O)c(Br)c1` as the molecule, how does the Potency read?
Answer: inactive

Question: Which Potency does the source give for `CCOCCOCCOCC` here?
Answer: inactive

Question: With `C#CC(C)N(C)C(=O)Nc1ccc(Cl)cc1` (stereo not drawn) as the molecule, how does the Potency read?
Answer: inactive

Question: Which Potency does the source give for `CCO[Si](CCCS)(OCC)OCC` here?
Answer: inactive

Question: For `N[C@@H](COP(=O)(O)O)C(=O)O`, which Potency is on record?
Answer: inactive

Question: For `CC(=O)c1sc(C)nc1C`, which Potency is on record?
Answer: inactive

Question: Which Potency does the source give for `CC(C)(C)c1cc(CCC(=O)NN)cc(C(C)(C)C)c1O` here?
Answer: inactive

Question: For `O=S(=O)(O)CCN1CCN(CCO)CC1`, which Potency is on record?
Answer: inactive

Question: Which Potency does the source give for `CC(C)NCC(O)COc1cccc2[nH]ccc12` (stereo not drawn) here?
Answer: inactive

Question: With `CC(=O)N[C@@H](CCC(=O)O)C(=O)O` as the molecule, how does the Potency read?
Answer: inactive

Question: With `c1ccc2c(c1)ccc1c3ccccc3ccc21` as the molecule, how does the Potency read?
Answer: inactive

Question: For `CCN(CC)CC(=O)Nc1c(C)cccc1C`, which Potency is on record?
Answer: inactive

Question: Which Potency does the source give for `COc1ccc(OC)c(Cl)c1` here?
Answer: inactive

Question: Which Potency does the source give for `CC(CN)CC(C)(C)CCN` (stereo not drawn) here?
Answer: inactive

Question: With `NCCS` as the molecule, how does the Potency read?
Answer: inactive
